Screening results: PubChem, SRMLSC
Shown are actives, neighbours in structure and some others; about 6.8% of the full set was active somewhere.
Spn MK inh: S. pneumoniae mevalonate kinase inhibition | purified MK, PK/LDH-coupled NADH absorbance 340 nm | inhibition, % at 10 µM | 0.48% of 65,000 active | AID 555;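 active means ranked among the strongest by inhibition in the single 10 µM screen, a fixed top-ranked set picked for dose follow-up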
PMK inhibit: blocks S. pneumoniae phosphomevalonate kinase | purified PMK, PK/LDH-coupled NADH absorbance 340 nm | inhibition, % at 10 µM | 0.49% of 65,000 active;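 active means top-ranked compounds by inhibition in the single 10 µM screen, taking a fixed number of the strongest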
DPM-DC inhibit: blocks S. pneumoniae diphosphomevalonate decarboxylase | purified DPM-DC, PK/LDH coupled NADH fluorescence | calls only at 10 µM | 0.49% of 65,000 active | AID 556;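 active means the 320 compounds with the highest percent inhibition in the single-dose primary screen, excluding strongly autofluorescent ones, cut at about 32% in these data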;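 further: kinetic rate of NADH fluorescence loss reporting ADP formed by the decarboxylase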
NADH enzymes: inhibition of NAD/NADH coupling enzymes, library profiling; coupled PK/LDH NADH assays, four targets; IC50, µM (series often up to 10 µM); 0.02% of 65,000 active;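 active means single-dose screening hits from any of four coupled enzyme assays that gave an IC50 when retested across doses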;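 further: the DPM-DC format reads NADH fluorescence rather than 340 nm absorbance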
Autofluor 339: intrinsic fluorescence of library compounds, ex339/em460 – biochemical, MLSMR library, data from DPM-DC assay, artefact control, profiling panel. compound autofluorescence, ex339/em460 nm, NADH buffer; stronger effect = higher value; 1 = no-compound wells, NADH background. fluorescence fold increase at 10 µM. 5.5% of 65,000 active;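 active means at 10 µM, mean starting fluorescence two-fold or more over control wells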;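 further: signal is the first read of a kinetic run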
A340 absorber: absorbance at 340 nm; 65,000 tested, under 10 active; compound absorbance at 340 nm, fold over control; fold change at 10 µM; AID 708;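 active means at 10 µM dose, initial 340 nm absorbance at least 2 fold that of control wells; inactive means change under 2 fold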;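 further: initial absorbance extrapolated from kinetic A340 decline of NADH oxidation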
Of the large screens only hits and unclear results are named; the others gave an inactive call; ! = not active in a repeat.

CCCCOC(=O)CSC1=C(C#N)C(c2ccccc2OC)C(C#N)C(=O)N1 (stereo not given)	Spn MK inh 78
Cc1ccc2nc(-c3cccc(-c4nc5ccc(C)cc5o4)n3)oc2c1	Autofluor 339 2.06
CCOC(=O)N1CCN(S(=O)(=O)c2ccc(C(=O)Nc3nc4ccccc4s3)cc2)CC1	Autofluor 339 4.5 (not shown: DPM-DC inhibit)
CCOC(=O)N1CCN(c2ncnc3c2oc2nc(C)c4c(c23)CC(C)(C)OC4)CC1	none
N#Cc1nc(-c2ccc(F)cc2)oc1NCc1cccc2c1OCO2	none
O=c1oc(-c2cccs2)nc2sc3c(c12)CCCCC3	Autofluor 339 2.1 (not shown: DPM-DC inhibit)
Cc1cccn2c(=O)c3cc(C(=O)N(C)C)n(C)c3nc12	Autofluor 339 4.9 (not shown: DPM-DC inhibit)
CN(C)c1ccc(C(=O)OCC(=O)NC2CCCCC2)cc1	none
CCN(CC)c1ccc(-c2nn3c(-c4n[nH]c5c4CCC5)nnc3s2)cc1	Autofluor 339 2.9
CCCCc1cc(=O)oc2c(CN3CCCC3)c(O)ccc12	Autofluor 339 2.4 (not shown: DPM-DC inhibit)
CN1CCN(C(=O)CSc2nc(-c3cccs3)ccc2C#N)CC1	Autofluor 339 2.3 (not shown: DPM-DC inhibit)
Cc1cc(N2C(=O)C3C4c5ccccc5C(c5ccccc54)C3C2=O)no1 (stereo not given)	none
C=CCc1c(C)nc2c(C(=O)O)cnn2c1C	none
CC(CN(C)Cc1ccccc1)OC(=O)c1ccc2c(c1)OCCO2 (stereo not given)	none
CCN(CC)c1ccc(-n2cc3c(=O)n(C)c(=O)n(C)c3c2)cc1	Autofluor 339 3.7 (not shown: DPM-DC inhibit)
CCc1cc(=O)oc2cc(OCC(=O)N3CCc4ccccc43)ccc12	Autofluor 339 3.2
O=C(CCCCCn1c(=S)[nH]c2cc3c(cc2c1=O)OCO3)N1CCN(C2CCCCC2)CC1	none
CCOC(=O)CSc1nc2ccsc2c(=O)n1C1CCN(C(=O)OCC)CC1	none
N#Cc1c(N)nc2c(c1-c1ccncc1)CCCCC2	none
Cc1ccc(-c2c3c(=O)n(C)c(=O)n(C)c3c3c(C)cc(C)nn23)cc1	none
Cc1nnc2sc(-c3cccc4ccccc34)nn12	Autofluor 339 2.2
Cn1c2ccccc2c2c(C(=O)N3CCN(c4ccccn4)CC3)cn(C3CCCC3)c(=O)c21	none
CC(=O)Oc1cc2oc(=O)c3c(c2cc1Cl)CCC3	Autofluor 339 4.9 (not shown: DPM-DC inhibit)
COc1ccccc1N(CC(=O)Nc1cc(C)on1)S(=O)(=O)c1cccs1	none
COc1ccccc1NC(=O)Cc1csc(N)n1	none (no result: Spn MK inh)
CCOC(=O)c1cnc(SC2CCc3ccccc3C2=O)nc1N (stereo not given)	none
CC(C)N(C(=O)Nc1ccc2nccnc2c1)C(C)C	Autofluor 339 2.2 (not shown: DPM-DC inhibit)
CCOC(=O)C(C(=O)OCC)C(=O)c1cc(OC)c(OC)c(OC)c1	none
Cc1nn(C)c(C)c1CN(C)C(=O)c1cc2nc(-c3ccco3)cc(C(F)(F)F)n2n1	Autofluor 339 2.5
c1ccc(-c2noc(-c3cccc4ccccc34)n2)cc1	Autofluor 339 2.5
CCOc1ccc(C2N(c3ccc(F)cc3)C(=O)C3CCCN32)cc1OC (stereo not given)	none
COc1cccc(/C=N/n2cncn2)c1OCC#N	none
Cc1nnsc1-c1nc2ccccc2[nH]1	Autofluor 339 4.9 (not shown: DPM-DC inhibit)
CCOc1ccc2[nH]c(=O)c(CN(CCO)C(=O)c3ccccc3F)cc2c1	Autofluor 339 3
Cn1c(NCCO)nc2c(c1=O)C1(CCCCC1)Cc1ccccc1-2	Autofluor 339 2.2 (not shown: DPM-DC inhibit)
CCCCOC(=O)c1cc(=O)[nH]c2ccccc12	Autofluor 339 2.1!
CCc1nc(N2CCN(C(=O)c3ccccc3)CC2)c(C#N)c2c1COC(C)(C)C2	Autofluor 339 2.3 (not shown: DPM-DC inhibit)
CCOC(=O)C1CCCN(C(=O)CCC(=O)Nc2ccc3nc(N4CCOCC4)cc(C)c3c2)C1 (stereo not given)	Autofluor 339 4.7 (not shown: DPM-DC inhibit)
CCN(CC)C(=O)C1CCCN(Cc2ccccc2F)C1 (stereo not given)	none
CN(C)S(=O)(=O)c1ccc(N2CCOCC2)nc1	none
